Results published in ChEMBL document CHEMBL1961873, “Compounds: GSK PKIS; Assays: Nanosyn kinase panel” (2012).

These compounds were tested against Vascular endothelial growth factor receptor 2 (Homo sapiens) (UniProt P35968). Conditions: at 1 µM.
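Further: each value is the mean percent inhibition of KDR.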

Chain of Vascular endothelial growth factor receptor 2 (Homo sapiens) (P35968 whole entry): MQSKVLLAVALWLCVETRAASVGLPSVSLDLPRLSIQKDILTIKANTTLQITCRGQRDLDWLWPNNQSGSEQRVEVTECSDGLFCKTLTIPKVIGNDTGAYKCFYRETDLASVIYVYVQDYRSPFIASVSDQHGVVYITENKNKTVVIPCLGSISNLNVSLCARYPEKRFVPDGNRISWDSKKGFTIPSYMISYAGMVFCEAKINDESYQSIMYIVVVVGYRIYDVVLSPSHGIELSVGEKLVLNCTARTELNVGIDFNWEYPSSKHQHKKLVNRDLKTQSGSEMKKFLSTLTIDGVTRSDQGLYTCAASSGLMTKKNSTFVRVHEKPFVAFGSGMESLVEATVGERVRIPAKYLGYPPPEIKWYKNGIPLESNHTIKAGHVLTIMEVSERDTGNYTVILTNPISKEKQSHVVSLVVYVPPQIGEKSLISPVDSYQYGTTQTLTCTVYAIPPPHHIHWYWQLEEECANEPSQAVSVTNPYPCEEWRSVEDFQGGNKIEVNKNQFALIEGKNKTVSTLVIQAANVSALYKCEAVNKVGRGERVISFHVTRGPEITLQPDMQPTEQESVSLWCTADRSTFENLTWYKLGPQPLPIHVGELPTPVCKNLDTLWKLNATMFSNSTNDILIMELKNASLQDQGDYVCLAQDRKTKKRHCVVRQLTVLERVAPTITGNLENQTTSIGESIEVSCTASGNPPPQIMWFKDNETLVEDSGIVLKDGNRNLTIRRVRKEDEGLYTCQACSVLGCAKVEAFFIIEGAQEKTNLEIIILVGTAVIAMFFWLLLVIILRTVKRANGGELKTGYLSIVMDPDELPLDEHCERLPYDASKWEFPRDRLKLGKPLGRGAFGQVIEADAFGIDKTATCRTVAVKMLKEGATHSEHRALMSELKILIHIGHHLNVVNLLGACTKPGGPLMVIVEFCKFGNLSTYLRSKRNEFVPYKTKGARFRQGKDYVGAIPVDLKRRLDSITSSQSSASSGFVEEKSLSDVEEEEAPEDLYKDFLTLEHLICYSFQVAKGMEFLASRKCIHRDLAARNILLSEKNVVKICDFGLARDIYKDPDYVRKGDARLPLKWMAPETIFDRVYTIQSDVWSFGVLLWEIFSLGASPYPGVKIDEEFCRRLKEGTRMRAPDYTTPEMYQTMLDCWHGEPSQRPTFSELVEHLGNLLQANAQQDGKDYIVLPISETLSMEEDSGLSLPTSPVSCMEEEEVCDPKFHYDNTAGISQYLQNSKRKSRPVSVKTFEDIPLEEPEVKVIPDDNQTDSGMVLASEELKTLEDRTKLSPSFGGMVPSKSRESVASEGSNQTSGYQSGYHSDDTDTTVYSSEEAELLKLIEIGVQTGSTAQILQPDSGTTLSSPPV

Structure (SMILES)	inhibition [%]
N#Cc1c(NC(=O)c2cccc3ccccc23)sc2c1CCCC2	9.83
CCn1c(-c2nonc2N)nc2cncc(C(=O)N3CCNCC3)c21	9.13
NS(=O)(=O)c1cccc(-c2ccc3c(NC(=O)C4CC4)n[nH]c3c2)c1	6.32
CC1=C(C(=O)Nc2ccc3[nH]ncc3c2)C(c2ccc3ccccc3c2)CC(=O)N1 (configuration not stated)	12.5
Cc1nnc(-c2ccc(C)c(-c3ccc(C(=O)Nc4cccc(C#N)c4)cc3)c2)o1	7.82
Cc1nn(C)c2cc(N(C)c3ccnc(Nc4cccc(S(N)(=O)=O)c4)n3)ccc12	68.5
CS(=O)(=O)CCN(CC#N)Cc1ccc(-c2ccc3ncnc(Nc4ccc(OCc5cccc(F)c5)c(Cl)c4)c3c2)o1	7.7
NC(=O)c1cccc(Nc2nccc(Nc3cccc4[nH]ncc34)n2)c1	63.1
COc1cc2ncn(-c3cc(OCc4ccccc4Cl)c(C(N)=O)s3)c2cc1OC	53.9
Cc1cccc(-c2n[nH]cc2-c2ccc3ncccc3n2)n1	83.2
CCn1c(-c2nonc2N)nc2ccncc21	2.46
COc1cc2ncn(-c3cc(OCc4ccccc4C(F)(F)F)c(C(N)=O)s3)c2cc1OC	68.9
NCc1ccc(-c2nc(-c3ccc(Cl)c(O)c3)c(-c3ccncc3)[nH]2)cc1	74.8
CCN1CCC(CC(=O)Nc2n[nH]c3nc(-c4cccs4)c(Br)cc23)CC1	15.5
Nc1nc(-c2ccc3c(c2)C(=Cc2cc(Br)c(O)c(Br)c2)C(=O)N3)cs1	11.3
COc1ccc(-c2nn3ncccc3c2-c2ccnc(Nc3ccc(Cl)c(C(F)(F)F)c3)n2)cc1	4.52

Structure (SMILES)	inhibition [%]
COc1ccc(COc2ccc(Cc3cnc(N)nc3N)cc2OC)cc1	9.65
[O-][S+]1CCN(Cc2ccc(-c3ccc4ncnc(Nc5ccc(OCc6ccccc6)c(F)c5)c4c3)o2)CC1	6.19
CC(C)=Cc1cccc2c1/C(=N/Nc1ccc(S(N)(=O)=O)cc1)C(=O)N2	48.5
Nc1ncnc2occ(-c3ccc(NC(=O)Nc4cc(C(F)(F)F)cc(C(F)(F)F)c4)cc3)c12	68.2
COc1cc(C)c(NC(=O)CN(C)C)cc1Nc1nc(Nc2cccc(F)c2C(N)=O)c2cc[nH]c2n1	4.13
CS(=O)(=O)Nc1ccc(N/C=C2\C(=O)Nc3ccccc32)cc1	46.7
CC(=O)Nc1cccc(C#Cc2cncnc2Nc2ccc(OCc3cccc(F)c3)c(Cl)c2)n1	2.74
CN(C)c1cc2c(Nc3ccc4nc(Cc5ccccc5)[nH]c4c3)ncnc2cn1	10.4
COc1ccc(-c2ccncc2)cc1C(N)=O	13
O=C(Nc1n[nH]c2nc(-c3ccco3)c(Br)cc12)C1CC1	15.5
CS(=O)(=O)CCNCc1ccc(-c2ccc3ncnc(Nc4ccc(OCc5cccc(F)c5)c(C(F)(F)F)c4)c3c2)o1	3.93
CCn1c(-c2nonc2N)nc2c(C#CC(C)(C)O)nc(CN3CCCC3)cc21	20.1
CCn1c(-c2nonc2N)nc2c(N3CCCC3)nccc21	6.67
O=C1Nc2ccc(C(=O)c3ccco3)cc2C1=Cc1cc(Cl)c(O)c(Cl)c1	18.7
CS(=O)(=O)CCNCc1nc(-c2ccc3ncnc(Nc4ccc(F)c(Cl)c4)c3c2)cs1	18.5
Fc1cccc(COc2ccc(Nc3ncnc4cc(-c5ccc[nH]5)sc34)cc2Cl)c1	11.8
